A short description of experiment [1]: anti-His antibody binders, primary screen, artefact control for SMM control protein annotation, biochemical, small-molecule microarray, 635 nm fluorescence (AID 1128).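 Further: score merges feature fluorescence with signal-to-noise for each printed compound spot.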 Particulars: anti-His Alexa647 antibody binding, higher = more signal.
For experiment [2], the system named is Human papillomavirus type 1a E7 protein (residues 1-88). Kind of experiment: HPV1a E7 small-molecule binders, primary screen, biochemical, small-molecule microarray, residues 1-88, 635 nm (AID 1129). Particulars: small-molecule microarray binding, fluorescence 635 nm; higher = more signal.
In experiment [3] the target is Focal adhesion kinase 1 (Homo sapiens) (UniProt Q05397). Kind of experiment: small-molecule microarray binders of FAK, primary screen, biochemical, 635/667 nm fluorescence, BSA, DTT (AID 1130).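 Further: composite of spot emission at 667 nm and signal to noise over triplicate slides.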 Particulars: PTK2 binding, 635 nm fluorescence, higher = more signal.
The subject of experiment [4] is Fibrinogen (Alexa647-labelled). In words: fibrinogen binders on compound microarrays, profiling panel, artefact control for SMM control-protein annotation, biochemical, small-molecule microarray, 635/667 nm fluorescence (AID 1131).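 Further: z-score merges 667 nm fluorescence with per-spot signal-to-noise over triplicate slides.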 Conditions: fibrinogen-A647 binding fluorescence, higher = more signal.
Experiment [5] has as its target Follistatin (Homo sapiens) (UniProt P19883). Kind of experiment: follistatin binders on small-molecule microarrays, primary screen, biochemical, small-molecule microarray, 635/667 nm fluorescence (AID 1132). Particulars: FST binding, 635 nm fluorescence, higher = more signal.
Experiment [6] deals with Fibroblast growth factor 2 (Homo sapiens) (UniProt P09038). Kind of experiment: FGF2 binders on small-molecule microarrays, primary screen, biochemical, small-molecule microarray, 635/667 nm fluorescence (AID 1133). Conditions: small-molecule microarray binding, FGF2, fluorescence 635/667; higher = more signal.
The nature of experiment [7]: mitochondrial membrane potential change in A549 cells, profiling panel, cell-based, JC-1 fluorescence, basal, 24 h, 100 nL (AID 1138).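 Further: A549 lung adenocarcinoma cells under basal conditions with no added stimulus; test concentration not given here.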 Conditions: higher = more signal.
Another experiment has as its system Lefty1. Kind of experiment: Lefty1 binders on small-molecule microarrays, primary screen, biochemical, small-molecule microarray, 635/667 nm fluorescence (AID 1139). Particulars: small-molecule microarray binding, fluorescence 635/667; higher = more signal.
Experiment [8] has as its system wheat germ agglutinin (Triticum aestivum), Alexa647-labelled. In words: wheat germ agglutinin binders on compound microarrays, profiling panel, artefact control for SMM control-protein annotation, biochemical, small-molecule microarray, 635/667 nm fluorescence (AID 1140).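 Further: score merges 667 nm feature emission with signal to noise over triplicate slides.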 Particulars: WGA-A647 binding, 635 nm fluorescence, higher = more signal.
In experiment [9] the target is Luciferin 4-monooxygenase (Photinus pyralis) (UniProt P08659). Kind of experiment: firefly luciferase enzyme inhibitors, primary screen, biochemical, luminescence, purified enzyme, 2006 set (AID 1141).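 Further: cell-free assay with purified firefly luciferase at 100 ng per well in PBS; test concentration not given here.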 Particulars: SteadyGlo luminescence, 30 min, higher = more signal, called active from +8 up or from −8 down.
Experiment [10] concerns Wnt5a (protein binding on small-molecule microarray). Kind of experiment: Wnt5a binders on small-molecule microarray, primary screen, biophysical, 635/667 nm fluorescence (AID 1142).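 Further: fluorescence read at 667 nm with signal to noise per printed feature.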 Conditions: 635 nm fluorescence, higher = more signal.
Experiment [11] can be described thus: cell viability in Huh7 cells, primary screen, cytotoxicity control for HCV replication inhibitor project, CellTiter-Glo luminescence, basal, 48 h (AID 1143).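 Further: Huh7 hepatoma cells carrying a hepatitis C replication reporter with no stimulus; test concentration not given here.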 Conditions: Huh7 HCV replicon, higher = more signal, called active from +8 up or from −8 down.
The nature of experiment [12]: P. aeruginosa biofilm formation inhibitors, primary screen, PAO1 strain, BacTiter-Glo luminescence, LB-PBS (AID 1144). Conditions: 12 h, higher = more signal.
Experiment [13] in a line: CREB reporter modulators without forskolin, primary screen, cell-based, PC12, CRE-LacZ reporter, unstimulated (AID 1145). Particulars: no forskolin, luminescence, 4.5 h, higher = more signal, called active from +8 up or from −8 down.
Experiment [14] in a line: CREB reporter modulators under forskolin, primary screen, cell-based, PC12, CRE-LacZ reporter, forskolin-stimulated (AID 1146).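 Further: PC12 cells with 6xCRE LacZ reporter stimulated by forskolin 10 µM; beta-galactosidase reporter signal reflecting CREB driven transcription.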 Conditions: luminescence, 4.5 h, higher = more signal, called active from +8 up or from −8 down.
Experiment [15] addresses Streptavidin (Streptomyces avidinii) (UniProt P22629). In words: streptavidin binders on small-molecule microarray, primary screen, artefact control for SMM compound annotation, biophysical, 635/667 nm fluorescence (AID 1147).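 Further: signal reflects streptavidin binding to arrayed compounds as a control protein.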 Particulars: streptavidin binding, higher = more signal.
Experiment [16] is described as follows: small-molecule binders of probe aInhba, primary screen, biochemical, small-molecule microarray, 635/667 nm fluorescence (AID 1148).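 Further: score merges 667nm spot fluorescence with signal-to-noise for antibody binding to printed compounds.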 Conditions: higher = more signal.
For experiment [17], the target named is Torsin-1A (Homo sapiens) (UniProt O14656). Kind of experiment: torsin A binders from cell lysate, primary screen, small-molecule microarray, wild-type, 635/667 nm (AID 1149). Conditions: COS7 hTOR1A-WT lysate, 635 nm fluorescence, higher = more signal.
Experiment [18] has the same target. In words: small-molecule binders of mutant TOR1A in lysate, primary screen, cell lysate, small-molecule microarray, COS7 lysate, 635/667 nm fluorescence (AID 1150).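 Further: score pools 667 nm emission and signal to noise measuring lysate protein binding.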 Conditions: COS7 hTOR1A mutant lysate, 635 nm fluorescence, higher = more signal.
The subject of experiment [19] is Sonic hedgehog protein (Shh). Kind of experiment: small-molecule binders of Shh protein, primary screen, biochemical, small-molecule microarray, 635/667 nm fluorescence (AID 1151).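 Further: Shh protein binding to compounds spotted on small-molecule microarray slides; score combines spot fluorescence intensity with signal-to-noise across triplicate slides.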 Particulars: small-molecule microarray binding, 635 nm fluorescence; higher = more signal.

Structures are written as SMILES. Activity calls are given as the source filed them. Unless noted, how the calls were made is not given here.

Chain of Torsin-1A (Homo sapiens) (O14656 whole entry, looked up): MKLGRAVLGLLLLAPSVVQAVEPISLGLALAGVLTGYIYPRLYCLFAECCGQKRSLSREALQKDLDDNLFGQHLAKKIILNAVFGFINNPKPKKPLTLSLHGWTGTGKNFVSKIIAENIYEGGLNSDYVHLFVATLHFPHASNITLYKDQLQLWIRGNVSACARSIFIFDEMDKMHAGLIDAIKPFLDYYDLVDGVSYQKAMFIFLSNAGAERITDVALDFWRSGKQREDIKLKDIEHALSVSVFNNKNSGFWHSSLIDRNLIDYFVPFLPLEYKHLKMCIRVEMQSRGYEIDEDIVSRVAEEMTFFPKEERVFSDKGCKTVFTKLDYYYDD
Chain of Luciferin 4-monooxygenase (Photinus pyralis) (P08659 whole entry, looked up): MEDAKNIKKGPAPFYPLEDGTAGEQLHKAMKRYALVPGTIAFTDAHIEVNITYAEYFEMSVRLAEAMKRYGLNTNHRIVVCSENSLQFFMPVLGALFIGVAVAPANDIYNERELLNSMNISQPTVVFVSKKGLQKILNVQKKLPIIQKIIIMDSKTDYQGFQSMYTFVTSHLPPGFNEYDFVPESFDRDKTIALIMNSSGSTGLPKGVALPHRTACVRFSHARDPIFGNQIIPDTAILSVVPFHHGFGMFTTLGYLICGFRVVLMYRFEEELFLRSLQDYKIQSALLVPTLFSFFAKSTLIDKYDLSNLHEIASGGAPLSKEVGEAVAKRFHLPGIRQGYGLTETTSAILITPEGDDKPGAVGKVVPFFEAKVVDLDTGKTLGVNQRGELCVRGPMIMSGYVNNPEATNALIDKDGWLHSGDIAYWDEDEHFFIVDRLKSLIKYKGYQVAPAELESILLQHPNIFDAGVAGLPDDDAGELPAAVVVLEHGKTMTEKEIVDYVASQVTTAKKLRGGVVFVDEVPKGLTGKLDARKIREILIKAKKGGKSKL
Chain of Streptavidin (Streptomyces avidinii) (P22629 whole entry, looked up): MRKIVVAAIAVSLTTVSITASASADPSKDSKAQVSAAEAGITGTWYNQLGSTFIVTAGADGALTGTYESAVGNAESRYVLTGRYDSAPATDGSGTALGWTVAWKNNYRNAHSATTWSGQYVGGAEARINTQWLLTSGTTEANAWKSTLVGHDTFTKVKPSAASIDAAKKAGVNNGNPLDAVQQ
Chain of Focal adhesion kinase 1 (Homo sapiens) (Q05397 whole entry, looked up): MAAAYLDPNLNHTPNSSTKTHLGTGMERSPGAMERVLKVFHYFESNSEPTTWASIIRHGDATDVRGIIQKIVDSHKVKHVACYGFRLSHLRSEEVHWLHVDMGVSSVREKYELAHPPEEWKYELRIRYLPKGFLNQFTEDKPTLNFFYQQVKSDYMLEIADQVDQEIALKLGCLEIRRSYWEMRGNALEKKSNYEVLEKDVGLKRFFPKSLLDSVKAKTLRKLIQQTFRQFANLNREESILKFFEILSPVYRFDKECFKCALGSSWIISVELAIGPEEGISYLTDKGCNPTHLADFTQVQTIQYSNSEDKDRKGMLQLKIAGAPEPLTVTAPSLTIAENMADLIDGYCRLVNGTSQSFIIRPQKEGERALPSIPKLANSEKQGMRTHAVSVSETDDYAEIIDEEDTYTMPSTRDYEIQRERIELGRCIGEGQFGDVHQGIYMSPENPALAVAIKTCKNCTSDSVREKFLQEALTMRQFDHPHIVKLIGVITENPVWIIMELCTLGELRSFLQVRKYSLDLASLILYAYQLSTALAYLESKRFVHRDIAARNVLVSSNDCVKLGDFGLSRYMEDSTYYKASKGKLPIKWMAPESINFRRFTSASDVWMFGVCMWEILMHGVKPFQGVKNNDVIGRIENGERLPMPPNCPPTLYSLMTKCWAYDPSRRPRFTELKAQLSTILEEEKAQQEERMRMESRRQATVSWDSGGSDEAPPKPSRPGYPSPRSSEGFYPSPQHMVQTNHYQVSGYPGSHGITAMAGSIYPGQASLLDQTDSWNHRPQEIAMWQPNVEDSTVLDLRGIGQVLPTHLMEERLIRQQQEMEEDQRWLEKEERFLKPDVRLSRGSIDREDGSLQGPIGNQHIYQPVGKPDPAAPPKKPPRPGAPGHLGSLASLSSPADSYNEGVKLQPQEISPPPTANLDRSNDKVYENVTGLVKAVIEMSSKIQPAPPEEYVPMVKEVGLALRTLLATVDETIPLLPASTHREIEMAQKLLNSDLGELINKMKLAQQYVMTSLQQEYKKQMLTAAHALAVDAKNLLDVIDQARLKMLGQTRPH
Chain of Follistatin (Homo sapiens) (P19883 whole entry, looked up): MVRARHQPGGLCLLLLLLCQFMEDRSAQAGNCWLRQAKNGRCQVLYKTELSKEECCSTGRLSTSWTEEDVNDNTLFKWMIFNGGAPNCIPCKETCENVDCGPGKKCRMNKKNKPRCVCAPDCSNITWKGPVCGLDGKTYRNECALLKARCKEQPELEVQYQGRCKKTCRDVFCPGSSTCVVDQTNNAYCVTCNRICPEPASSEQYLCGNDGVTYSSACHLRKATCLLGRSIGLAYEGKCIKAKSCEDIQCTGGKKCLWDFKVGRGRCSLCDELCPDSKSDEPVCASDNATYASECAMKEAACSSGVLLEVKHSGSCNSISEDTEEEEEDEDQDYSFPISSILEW
Chain of Fibroblast growth factor 2 (Homo sapiens) (P09038 whole entry, looked up): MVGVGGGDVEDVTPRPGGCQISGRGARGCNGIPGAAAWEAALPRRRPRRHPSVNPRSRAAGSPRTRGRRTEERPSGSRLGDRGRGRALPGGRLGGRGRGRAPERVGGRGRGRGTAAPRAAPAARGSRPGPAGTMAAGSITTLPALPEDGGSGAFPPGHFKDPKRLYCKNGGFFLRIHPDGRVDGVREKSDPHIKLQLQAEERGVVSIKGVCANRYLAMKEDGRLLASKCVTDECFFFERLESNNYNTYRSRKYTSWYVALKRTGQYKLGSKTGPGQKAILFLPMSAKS

Take `COc1ccc([Si](C)(C)[C@@H]2[C@@H](CCO)O[C@]3(C(=O)N(Cc4ccc(N5C(=O)c6cccc7cccc5c67)cc4)c4ccccc43)[C@H]2C)cc1`: the composite z-score in experiment [1] is -0.0225; in experiment [2] it was -0.797; in [3] it was 0.138; in experiment [4], -0.518; in [5], -1.12; in experiment [6], -0.753. Further, the composite z-score with Lefty1 was -0.536; in [8], 0.397; in experiment [10] it was -0.404; in experiment [15], -0.376; in experiment [16], -0.0791; with Torsin-1A (Homo sapiens) [17] it was -0.565. The composite z-score with Torsin-1A (Homo sapiens) [18] is -0.535; in [19], 0.0554. The z-score in experiment [7] was 1.23; in experiment [9], -0.604 (inactive); in experiment [11], -6.09 (inactive); in [12] it was -0.0686 (inactive); in [13], 4.11 (inactive); in experiment [14] it was 0.201 (inactive).
As for `COc1ccc(C(=O)Nc2cccc(CN3C(=O)[C@@]4(O[C@@H](CC(=O)N5Cc6ccccc6C[C@H]5CO)[C@H]([Si](C)(C)c5ccc(OC)cc5)[C@H]4C)c4ccccc43)c2)cc1`, the composite z-score in [1] turned out to be 1.37; in [2] it was 0.86; in experiment [3], 0.469; in [4], 0.622; in experiment [5], 1.13; in experiment [6], 1.25. Moreover, the composite z-score with Lefty1 is 1.57; in experiment [8], 0.29; in experiment [10] it was 0.209; in experiment [15] it was 0.395; in experiment [16] it was -0.0095; in the experiment with Torsin-1A (Homo sapiens) [17] it was 0.726. Moreover, the composite z-score amounted to 0.488 in the experiment with Torsin-1A (Homo sapiens) [18] and 2.06 in experiment [19]. The z-score is 0.68 in experiment [7]; -1.52 (inactive) in experiment [9]; -5.04 (inactive) in experiment [11]; -0.473 (inactive) in experiment [12]; 4.45 (inactive) in [13]; -0.534 (inactive) in experiment [14].
As for `CC(=O)N1Cc2ccccc2C[C@@]2(N=C(c3ccc(OCCCO)cc3)O[C@H]2c2ccccc2)C1=O`, the composite z-score came out at 2.65 in [1]; 1.17 in experiment [2]; 0.52 in experiment [3]; 0.657 in experiment [4]; 1.41 in [5]; 1.66 in [6]. The composite z-score in the experiment with Lefty1 was 0.63; in [8] it was 1.1; in experiment [10], 0.604; in [15] it was 0.326; in experiment [16], 0.482; in the experiment with Torsin-1A (Homo sapiens) [17], 0.513. In addition, the composite z-score with Torsin-1A (Homo sapiens) [18] was determined as 1.17; in experiment [19], 1.69. The z-score was 0.592 in [7]; -2.32 (inactive) in experiment [9]; -4.03 (inactive) in [11]; -0.519 (inactive) in [12]; 1.53 (inactive) in experiment [13]; -0.634 (inactive) in experiment [14].
Take `Cc1cccc(/C=C/C=O)c1`: the composite z-score in experiment [1] was -0.109; in [2], -0.115; in [3] it was 0.0048; in experiment [4] it was 0.458; in experiment [5], 0.198; in experiment [6], -0.163. Also, the composite z-score in the experiment with Lefty1 is -0.119; in [8] it was 0.718; in experiment [10] it was -0.0267; in experiment [15], 1.04; in experiment [16] it was -0.0963; with Torsin-1A (Homo sapiens) [17], -0.782. The values for the composite z-score (with Torsin-1A (Homo sapiens) [18]; in experiment [19]) were -0.295 and 0.0638, respectively. Also, the z-score in experiment [7] is 0.538; in experiment [9], -0.953 (inactive); in experiment [11], 0.585 (inactive); in [12] it was 0.16 (inactive); in experiment [13], 0.0924 (inactive); in experiment [14] it was -0.0647 (inactive).
As to `CC1CC/C=C\[C@H]2OC34C=CCN(c5ccc6ccccc6c5)C(=O)[C@H]3N(CCCCCO)C(=O)[C@@H]4C2C(=O)O1` (stereo not given in full), the composite z-score was -0.946 in [1]; -0.824 in experiment [2]; -0.673 in experiment [3]; -2.2 in experiment [4]; -1.02 in [5]; -1.65 in [6]. In addition, the composite z-score in the experiment on Lefty1 was -0.994; in [8] it was -0.0369; in experiment [10] it was -1.12; in experiment [15], -1.72; in experiment [16], -0.233; with Torsin-1A (Homo sapiens) [17] it was -1.03. The composite z-score with Torsin-1A (Homo sapiens) [18] is -1.19; in experiment [19], -1.18. Further, the z-score in [7] is 0.987; in [9], -0.391 (inactive); in experiment [11], 0.385 (inactive); in experiment [12], 0.669 (inactive); in experiment [13] it was 0.333 (inactive); in experiment [14], -0.233 (inactive).

For the origin of these results see PubChem BioAssay.
